The values below come from ChEMBL document CHEMBL2218924, “A broad activity screen in support of a chemogenomic map for kinase signalling research and drug discovery” (Biochem J, 2013).

A word on the residual activity: it is the signal under treatment as a percentage of the control signal.

In assay [1] the target is T1, Muscle, skeletal receptor tyrosine-protein kinase (Homo sapiens) (UniProt O15146).
T1 sequence (whole entry): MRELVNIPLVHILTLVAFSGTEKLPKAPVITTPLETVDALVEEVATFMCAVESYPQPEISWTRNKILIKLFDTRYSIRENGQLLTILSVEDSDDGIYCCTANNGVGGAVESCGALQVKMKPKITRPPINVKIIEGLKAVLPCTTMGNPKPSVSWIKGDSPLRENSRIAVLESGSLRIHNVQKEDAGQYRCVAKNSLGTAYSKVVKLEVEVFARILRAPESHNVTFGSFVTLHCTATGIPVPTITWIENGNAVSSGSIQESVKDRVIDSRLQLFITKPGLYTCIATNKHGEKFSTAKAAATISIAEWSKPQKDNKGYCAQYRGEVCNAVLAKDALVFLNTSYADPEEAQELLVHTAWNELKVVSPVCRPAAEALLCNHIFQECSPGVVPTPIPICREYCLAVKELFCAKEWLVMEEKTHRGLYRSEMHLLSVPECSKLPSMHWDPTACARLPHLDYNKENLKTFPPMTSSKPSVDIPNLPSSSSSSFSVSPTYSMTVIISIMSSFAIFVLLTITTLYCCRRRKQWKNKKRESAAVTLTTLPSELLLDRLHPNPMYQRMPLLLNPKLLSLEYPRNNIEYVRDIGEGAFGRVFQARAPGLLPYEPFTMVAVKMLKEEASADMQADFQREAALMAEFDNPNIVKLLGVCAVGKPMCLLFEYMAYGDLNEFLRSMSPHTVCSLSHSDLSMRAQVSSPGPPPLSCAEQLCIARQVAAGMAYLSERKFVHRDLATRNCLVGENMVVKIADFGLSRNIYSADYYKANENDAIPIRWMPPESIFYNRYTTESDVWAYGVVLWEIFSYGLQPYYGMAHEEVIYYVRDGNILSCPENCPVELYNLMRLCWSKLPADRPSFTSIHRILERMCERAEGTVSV
To be noted: at 1 µM.

Assay [2] addresses T1, Muscle, skeletal receptor tyrosine-protein kinase (Homo sapiens). The conditions noted are these: at 10 µM.
In assay [3] the target is T2, Serine/threonine-protein kinase Nek11 (Homo sapiens) (UniProt Q8NG66).
T2 sequence (whole entry): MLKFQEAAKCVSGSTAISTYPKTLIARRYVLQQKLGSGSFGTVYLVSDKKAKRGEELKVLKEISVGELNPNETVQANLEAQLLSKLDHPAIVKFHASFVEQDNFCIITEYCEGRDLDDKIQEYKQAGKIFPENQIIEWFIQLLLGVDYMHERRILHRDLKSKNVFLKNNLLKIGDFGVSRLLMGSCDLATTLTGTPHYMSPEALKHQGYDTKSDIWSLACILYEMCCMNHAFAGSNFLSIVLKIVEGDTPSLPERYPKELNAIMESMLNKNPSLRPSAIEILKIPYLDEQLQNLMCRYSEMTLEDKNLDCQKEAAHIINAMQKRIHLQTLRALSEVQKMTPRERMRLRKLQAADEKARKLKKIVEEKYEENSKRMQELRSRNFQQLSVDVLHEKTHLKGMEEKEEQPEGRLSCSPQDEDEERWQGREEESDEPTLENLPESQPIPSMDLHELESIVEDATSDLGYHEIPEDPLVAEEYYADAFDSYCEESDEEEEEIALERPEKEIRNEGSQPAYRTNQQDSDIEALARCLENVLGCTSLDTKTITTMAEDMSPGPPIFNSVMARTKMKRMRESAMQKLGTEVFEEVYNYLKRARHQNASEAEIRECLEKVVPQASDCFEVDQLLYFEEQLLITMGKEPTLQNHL
To be noted: at 1 µM.

The target of assay [4] is T2, Serine/threonine-protein kinase Nek11 (Homo sapiens). The conditions noted are these: at 10 µM.
Assay [5] deals with T3, Serine/threonine-protein kinase Nek2 (Homo sapiens) (UniProt P51955).
T3 sequence (whole entry): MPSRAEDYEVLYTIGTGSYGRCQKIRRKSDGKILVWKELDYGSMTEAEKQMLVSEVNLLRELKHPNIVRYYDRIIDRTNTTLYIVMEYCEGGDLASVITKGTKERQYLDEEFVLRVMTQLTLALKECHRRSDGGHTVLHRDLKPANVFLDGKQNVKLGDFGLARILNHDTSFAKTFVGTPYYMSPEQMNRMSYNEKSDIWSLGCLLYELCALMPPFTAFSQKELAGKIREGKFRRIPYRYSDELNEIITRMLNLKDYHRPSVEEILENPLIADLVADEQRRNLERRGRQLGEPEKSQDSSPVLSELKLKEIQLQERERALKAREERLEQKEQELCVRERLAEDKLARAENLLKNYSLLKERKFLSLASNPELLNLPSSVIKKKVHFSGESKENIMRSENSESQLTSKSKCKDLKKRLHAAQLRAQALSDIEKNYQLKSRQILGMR
The conditions noted are these: at 1 µM.

Assay [6] has as its target T3, Serine/threonine-protein kinase Nek2 (Homo sapiens). To be noted: at 10 µM.
In assay [7] the target is T4, Serine/threonine-protein kinase Nek3 (Homo sapiens) (UniProt P51956).
T4 sequence (whole entry): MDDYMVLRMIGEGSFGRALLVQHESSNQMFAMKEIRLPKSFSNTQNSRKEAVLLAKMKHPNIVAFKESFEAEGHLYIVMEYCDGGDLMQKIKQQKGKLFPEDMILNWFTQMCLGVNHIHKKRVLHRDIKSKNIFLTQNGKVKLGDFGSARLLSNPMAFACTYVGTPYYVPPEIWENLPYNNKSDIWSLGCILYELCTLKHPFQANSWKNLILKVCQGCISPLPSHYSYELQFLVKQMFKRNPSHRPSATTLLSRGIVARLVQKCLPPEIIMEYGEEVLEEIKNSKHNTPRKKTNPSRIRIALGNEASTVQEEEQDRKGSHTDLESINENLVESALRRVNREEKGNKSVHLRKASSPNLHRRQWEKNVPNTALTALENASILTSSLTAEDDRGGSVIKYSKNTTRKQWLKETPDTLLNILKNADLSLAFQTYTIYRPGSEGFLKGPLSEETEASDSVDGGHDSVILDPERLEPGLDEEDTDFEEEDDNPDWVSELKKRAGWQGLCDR
To be noted: at 1 µM.

The target in assay [8] is T4, Serine/threonine-protein kinase Nek3 (Homo sapiens). The conditions noted are these: at 10 µM.
Assay [9] concerns the target Serine/threonine-protein kinase tousled-like 2 (Homo sapiens) (UniProt Q86UE8). To be noted: at 1 µM.
Assay [10] shares this target. To be noted: at 10 µM.
Assay [11] addresses T5, Testis-specific serine/threonine-protein kinase 1 (Homo sapiens) (UniProt Q9BXA7).
T5 sequence (whole entry): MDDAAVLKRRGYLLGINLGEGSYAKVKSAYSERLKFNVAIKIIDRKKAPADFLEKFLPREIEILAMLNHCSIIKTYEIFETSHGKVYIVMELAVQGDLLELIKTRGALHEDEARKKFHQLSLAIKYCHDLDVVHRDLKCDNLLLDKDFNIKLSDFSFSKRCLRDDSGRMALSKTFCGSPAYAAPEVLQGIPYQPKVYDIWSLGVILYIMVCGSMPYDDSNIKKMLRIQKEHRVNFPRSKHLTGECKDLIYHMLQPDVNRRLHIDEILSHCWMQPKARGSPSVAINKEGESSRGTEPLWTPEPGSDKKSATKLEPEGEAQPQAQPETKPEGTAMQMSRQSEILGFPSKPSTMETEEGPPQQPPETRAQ
To be noted: at 1 µM.

The target of assay [12] is T5, Testis-specific serine/threonine-protein kinase 1 (Homo sapiens). To be noted: at 10 µM.
Assay [13] addresses T6, Testis-specific serine/threonine-protein kinase 2 (Homo sapiens) (UniProt Q96PF2).
T6 sequence (whole entry): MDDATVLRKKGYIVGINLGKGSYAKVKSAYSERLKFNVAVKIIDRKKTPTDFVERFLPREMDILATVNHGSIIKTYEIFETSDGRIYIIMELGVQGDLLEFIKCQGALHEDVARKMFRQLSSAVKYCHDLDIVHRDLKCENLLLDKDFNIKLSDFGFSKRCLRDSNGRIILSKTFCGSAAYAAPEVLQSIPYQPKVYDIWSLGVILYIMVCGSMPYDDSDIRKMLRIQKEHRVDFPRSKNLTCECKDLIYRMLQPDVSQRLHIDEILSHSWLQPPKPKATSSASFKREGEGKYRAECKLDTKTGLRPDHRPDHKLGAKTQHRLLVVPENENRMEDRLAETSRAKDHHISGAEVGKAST
To be noted: at 10 µM.

For assay [14], the target named is T7, Tyrosine-protein kinase Tec (Homo sapiens) (UniProt P42680).
T7 sequence (whole entry): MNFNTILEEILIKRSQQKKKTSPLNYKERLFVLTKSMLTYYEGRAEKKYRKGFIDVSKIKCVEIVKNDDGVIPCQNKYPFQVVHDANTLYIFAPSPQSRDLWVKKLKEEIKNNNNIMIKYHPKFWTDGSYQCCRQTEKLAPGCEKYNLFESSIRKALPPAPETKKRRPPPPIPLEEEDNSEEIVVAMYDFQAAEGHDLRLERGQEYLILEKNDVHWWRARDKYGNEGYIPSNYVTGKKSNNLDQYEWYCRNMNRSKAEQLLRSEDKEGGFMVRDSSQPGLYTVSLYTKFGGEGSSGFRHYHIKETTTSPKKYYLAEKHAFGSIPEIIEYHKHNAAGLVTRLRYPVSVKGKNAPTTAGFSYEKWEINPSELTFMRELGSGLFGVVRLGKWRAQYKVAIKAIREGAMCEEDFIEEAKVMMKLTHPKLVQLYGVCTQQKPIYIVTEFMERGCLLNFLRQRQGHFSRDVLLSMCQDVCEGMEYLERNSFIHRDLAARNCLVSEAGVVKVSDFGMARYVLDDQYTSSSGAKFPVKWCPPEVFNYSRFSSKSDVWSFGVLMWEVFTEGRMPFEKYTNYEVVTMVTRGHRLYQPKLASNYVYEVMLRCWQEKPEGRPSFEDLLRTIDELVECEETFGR
The conditions noted are these: at 1 µM.

Assay [15] concerns the target T7, Tyrosine-protein kinase Tec (Homo sapiens). The conditions noted are these: at 10 µM.
In assay [16] the target is Angiopoietin-1 receptor (Homo sapiens) (UniProt Q02763). To be noted: at 1 µM.
Angiopoietin-1 receptor (Homo sapiens), sequence (Q02763 whole entry): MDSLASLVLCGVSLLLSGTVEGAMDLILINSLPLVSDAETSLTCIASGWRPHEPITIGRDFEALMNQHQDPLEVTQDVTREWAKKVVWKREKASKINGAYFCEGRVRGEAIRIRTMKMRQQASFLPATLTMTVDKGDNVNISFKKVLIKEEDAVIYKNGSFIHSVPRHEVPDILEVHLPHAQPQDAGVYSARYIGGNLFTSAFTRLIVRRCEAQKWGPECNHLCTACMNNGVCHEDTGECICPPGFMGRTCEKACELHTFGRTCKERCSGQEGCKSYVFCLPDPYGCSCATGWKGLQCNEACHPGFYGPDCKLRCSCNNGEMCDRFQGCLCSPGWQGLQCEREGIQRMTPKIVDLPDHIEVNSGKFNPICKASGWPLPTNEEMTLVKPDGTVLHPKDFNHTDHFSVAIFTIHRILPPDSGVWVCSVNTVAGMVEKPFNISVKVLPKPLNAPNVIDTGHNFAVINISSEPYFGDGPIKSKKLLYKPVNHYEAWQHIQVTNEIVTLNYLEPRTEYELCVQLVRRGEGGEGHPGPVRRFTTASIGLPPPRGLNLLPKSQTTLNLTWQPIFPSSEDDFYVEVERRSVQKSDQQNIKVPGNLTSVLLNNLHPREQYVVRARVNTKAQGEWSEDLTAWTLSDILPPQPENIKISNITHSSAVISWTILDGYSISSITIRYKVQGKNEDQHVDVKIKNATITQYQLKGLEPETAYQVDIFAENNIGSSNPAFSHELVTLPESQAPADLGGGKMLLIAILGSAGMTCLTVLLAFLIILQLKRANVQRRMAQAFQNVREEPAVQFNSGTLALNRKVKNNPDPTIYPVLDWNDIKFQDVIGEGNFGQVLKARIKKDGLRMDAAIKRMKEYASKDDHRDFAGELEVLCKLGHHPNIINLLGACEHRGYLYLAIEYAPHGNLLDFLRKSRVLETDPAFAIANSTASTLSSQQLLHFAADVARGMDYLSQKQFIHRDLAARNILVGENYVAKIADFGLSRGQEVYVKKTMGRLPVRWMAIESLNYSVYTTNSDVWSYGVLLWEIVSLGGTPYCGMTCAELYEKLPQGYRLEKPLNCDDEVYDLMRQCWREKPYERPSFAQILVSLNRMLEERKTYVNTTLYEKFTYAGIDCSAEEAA
The target is the same in assay [17]. The conditions noted are these: at 10 µM.
Assay [18] concerns the target High affinity nerve growth factor receptor (Homo sapiens) (UniProt P04629). The conditions noted are these: at 1 µM.
For assay [19] the target is unchanged. To be noted: at 10 µM.
Assay [20] addresses BDNF/NT-3 growth factors receptor (Homo sapiens) (UniProt Q16620). The conditions noted are these: at 1 µM.

Serine/threonine-protein kinase tousled-like 2 (Homo sapiens), sequence (Q86UE8 whole entry, looked up): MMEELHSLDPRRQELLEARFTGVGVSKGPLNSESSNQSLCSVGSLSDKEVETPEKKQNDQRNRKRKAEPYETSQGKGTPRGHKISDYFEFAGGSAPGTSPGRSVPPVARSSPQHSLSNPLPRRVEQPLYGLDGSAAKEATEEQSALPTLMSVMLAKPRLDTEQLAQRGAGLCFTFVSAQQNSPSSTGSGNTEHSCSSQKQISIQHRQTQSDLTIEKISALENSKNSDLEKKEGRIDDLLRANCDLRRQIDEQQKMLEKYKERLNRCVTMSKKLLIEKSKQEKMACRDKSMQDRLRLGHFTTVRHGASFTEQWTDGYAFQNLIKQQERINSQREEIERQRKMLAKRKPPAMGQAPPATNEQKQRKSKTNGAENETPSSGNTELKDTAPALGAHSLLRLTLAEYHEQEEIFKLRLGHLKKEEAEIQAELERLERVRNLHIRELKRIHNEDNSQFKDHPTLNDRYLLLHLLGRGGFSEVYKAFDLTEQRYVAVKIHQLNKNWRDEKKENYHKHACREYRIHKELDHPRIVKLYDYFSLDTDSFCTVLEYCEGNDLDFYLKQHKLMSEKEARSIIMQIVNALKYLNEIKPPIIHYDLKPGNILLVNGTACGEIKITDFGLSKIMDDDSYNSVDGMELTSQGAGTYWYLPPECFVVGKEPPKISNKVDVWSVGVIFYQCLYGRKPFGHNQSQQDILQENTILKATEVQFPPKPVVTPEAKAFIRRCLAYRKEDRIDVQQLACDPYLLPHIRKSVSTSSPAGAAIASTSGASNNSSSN
BDNF/NT-3 growth factors receptor (Homo sapiens), sequence (Q16620 32-822 limits assumed): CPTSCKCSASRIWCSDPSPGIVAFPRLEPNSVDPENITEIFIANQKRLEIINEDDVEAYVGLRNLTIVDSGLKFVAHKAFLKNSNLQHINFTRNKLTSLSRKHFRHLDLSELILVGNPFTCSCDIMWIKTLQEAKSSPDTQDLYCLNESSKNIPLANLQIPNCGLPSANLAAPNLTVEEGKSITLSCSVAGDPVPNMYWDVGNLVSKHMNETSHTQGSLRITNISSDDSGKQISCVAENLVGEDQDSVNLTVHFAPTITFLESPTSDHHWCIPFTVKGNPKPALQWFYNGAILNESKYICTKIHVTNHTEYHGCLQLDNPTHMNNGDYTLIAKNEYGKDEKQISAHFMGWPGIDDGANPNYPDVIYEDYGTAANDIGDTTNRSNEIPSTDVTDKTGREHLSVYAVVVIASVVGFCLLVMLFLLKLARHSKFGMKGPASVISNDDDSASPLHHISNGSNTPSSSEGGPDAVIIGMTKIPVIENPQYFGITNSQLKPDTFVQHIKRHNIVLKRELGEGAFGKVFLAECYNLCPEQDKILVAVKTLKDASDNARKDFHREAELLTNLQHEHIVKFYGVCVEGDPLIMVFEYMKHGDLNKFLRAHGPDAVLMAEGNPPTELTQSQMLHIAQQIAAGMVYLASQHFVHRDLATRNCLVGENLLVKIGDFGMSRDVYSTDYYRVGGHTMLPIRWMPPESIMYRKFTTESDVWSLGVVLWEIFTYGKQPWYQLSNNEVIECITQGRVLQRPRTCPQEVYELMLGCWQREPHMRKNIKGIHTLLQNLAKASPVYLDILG
High affinity nerve growth factor receptor (Homo sapiens), sequence (P04629 33-796 limits assumed): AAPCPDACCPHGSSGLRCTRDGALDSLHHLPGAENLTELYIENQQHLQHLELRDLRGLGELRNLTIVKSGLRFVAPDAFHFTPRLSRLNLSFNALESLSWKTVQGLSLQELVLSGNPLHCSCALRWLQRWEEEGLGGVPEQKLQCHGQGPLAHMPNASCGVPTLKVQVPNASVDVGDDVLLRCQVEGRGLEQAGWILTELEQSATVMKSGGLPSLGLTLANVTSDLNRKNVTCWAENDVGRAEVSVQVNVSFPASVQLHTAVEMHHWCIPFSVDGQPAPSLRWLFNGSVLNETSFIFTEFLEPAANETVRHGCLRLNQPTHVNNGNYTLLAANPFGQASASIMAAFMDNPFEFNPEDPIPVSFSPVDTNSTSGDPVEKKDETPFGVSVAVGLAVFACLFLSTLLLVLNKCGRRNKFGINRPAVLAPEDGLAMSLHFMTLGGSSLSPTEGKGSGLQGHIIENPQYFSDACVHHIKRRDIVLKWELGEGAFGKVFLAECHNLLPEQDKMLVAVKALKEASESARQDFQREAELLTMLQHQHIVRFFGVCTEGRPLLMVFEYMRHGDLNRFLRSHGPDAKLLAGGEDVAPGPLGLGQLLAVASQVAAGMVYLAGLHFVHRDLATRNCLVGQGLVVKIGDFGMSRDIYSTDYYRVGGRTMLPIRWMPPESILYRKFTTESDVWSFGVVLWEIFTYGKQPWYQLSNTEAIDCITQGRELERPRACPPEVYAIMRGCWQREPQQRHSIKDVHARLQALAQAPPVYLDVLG

`Cc1nc2cc3nc(-c4cccs4)cnc3cc2n1C`: the residual activity in assay [1] was determined as 102%; in [2] it was 55%; in assay [3] it was 93%; in assay [4], 102%; in [5] it was 87%; in [6] it was 103%. Besides, the residual activity was 114% in assay [7]; 104% in [8]; 107% in assay [9]; 83% in assay [10]; 102% in assay [11]; 85% in assay [12]. Also, the residual activity in [13] turned out to be 93%; in assay [14], 83%; in [15] it was 101%; in [16], 81%; in assay [17] it was 61%; in assay [18] it was 72%. Moreover, the residual activity is 27% in assay [19] and 69% in assay [20].
Turning to `Cc1ccc(S(=O)(=O)/C=C/C#N)cc1`, the residual activity in assay [1] stood at 85%; in [2], 96%; in assay [3], 72%; in assay [4] it was 81%; in [5], 97%; in assay [6], 90%. Besides, the residual activity in assay [7] is 90%; in assay [8], 98%; in [9] it was 87%; in assay [10], 89%; in assay [11], 91%; in assay [12], 107%. Besides, the residual activity is 91% in assay [13]; 95% in [14]; 90% in assay [15]; 115% in [16]; 118% in [17]; 105% in assay [18]. The residual activity in assay [19] is 92%; in assay [20], 117%.
In the case of `Cc1ccc(NC2=CC(=O)c3sc(C)nc3C2=O)cc1`, the residual activity in assay [1] was found to be 90%; in [2] it was 85%; in assay [3] it was 66%; in assay [4], 75%; in [5], 91%; in assay [6], 89%. Moreover, the residual activity in assay [7] stood at 81%; in assay [8], 101%; in assay [9], 87%; in [10], 84%; in assay [11] it was 92%; in assay [12], 98%. For the same molecule, the residual activity in assay [13] was 86%; in assay [14] it was 85%; in [15], 93%; in [16], 100%; in assay [17], 99%; in assay [18], 89%. In addition, the figures for the residual activity in [19] and in assay [20] were 88% and 102%, respectively.
In the case of `COc1cccc(-c2cc(=O)c3ccccc3o2)c1N`, the residual activity was found to be 104% in [1]; 97% in [2]; 64% in assay [3]; 78% in assay [4]; 98% in assay [5]; 102% in assay [6]. Besides, the residual activity stood at 93% in [7]; 101% in [8]; 98% in [9]; 101% in [10]; 103% in assay [11]; 89% in [12]. In addition, the residual activity in assay [13] is 86%; in assay [14] it was 87%; in [15] it was 91%; in assay [16], 108%; in [17], 106%; in assay [18], 99%. Further, the values for the residual activity in assay [19] and in assay [20] were 92% and 105%, respectively.
